PubChem BioAssay (Tox21)
Values joined by “and” are separate entries in the source; they are usually repeats but may differ in a detail not shown here. Identical values can stand only once. Inconclusive results are not listed. Some compounds were tested as several samples or in several runs, with calls that do not always agree. Active and inactive are the calls of the source. Unless noted, calls come from the whole dose curve; as a rule, active = well fitted curve in the direction sought with a large enough effect in the repeat runs; inconclusive = weak or mixed curves; inactive = no such curve, though single readings can be large; an effect the other way counts as inactive or inconclusive.

Tests used:
[1] = qHTS assay to identify small molecule agonists of H2AX (AID 1224845; active = well fitted activation curve with a large enough effect in the signal ratio in the repeat runs, not every such curve was filed as active; the % refers to the signal ratio)
Outline: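 Phospho-H2AX Ser139 measured by HTRF (ex 320 nm; em 665 and 620 nm) after 24 hr antibody incubation. Compounds, 15 concentrations, 0.76% DMSO, were applied to CHO-K1 cells for 3hr at 37C before lysis.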

[2] = qHTS assay to identify small molecule agonists of the hypoxia (HIF-1) signaling pathway (AID 1224846; active = well fitted activation curve with a large enough effect in the signal ratio in the repeat runs, not every such curve was filed as active; the % refers to the signal ratio)
Outline: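 ME-180 HRE-bla reporter cells; compounds in DMSO, 17 h at 37C; read-out beta-lactamase via CCF4-AM FRET.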

[3] = qHTS assay to identify small molecule agonists of H2AX - cell viability counter screen (AID 1224847; calls by dose curve; note: nearly all actives have a fitted effect of over 30% in size; note: potency is the fitted concentration of half-maximal effect)
Outline: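 Counter-screen for viability: CellTiter-Glo ATP luminescence read after 3 h compound treatment (15-point titration, 0.76% DMSO final) of CHO-K1 cells at 37C, with 30 min room-temperature reagent incubation.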

[4] = qHTS RealTime-Glo MT Cell Viability Assay in HEK293 cells - 32 hour (AID 1224868); note: nearly all actives have a fitted effect of over 50% in size; note: potency is the fitted concentration of half-maximal effect
Outline: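 Viability tracked continuously by luminescence as live cells reduce a prosubstrate for NanoLuc; HEK293 cells preincubated 5 h, compound-treated at 37 C, and read at 0, 8, 16, 24, 32 and 40 h.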

[5] = qHTS RealTime-Glo MT Cell Viability Assay in HepG2 cells - 40 hour (AID 1224870); note: nearly all actives have a fitted effect of over 50% in size; note: potency is the fitted concentration of half-maximal effect
Outline: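 Real-time viability: cells seeded at 600 per well together with NanoLuc and cell-permeant prosubstrate, compounds added after 5 h incubation. Luminescence tracked at 0, 8, 16, 24, 32 and 40 h of exposure.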

[6] = A CellTox Green Cytotoxicity Assay to monitor cytotoxicity in HEK293 cells - 40 hour (AID 1224871); note: nearly all actives have a fitted effect of over 45% in size; note: potency is the fitted concentration of half-maximal effect
Outline: (§1)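 Real-time, in one plate: 600 HEK293 cells/well with dead-cell DNA dye, pinned compound after 5 h, 37 C incubation over 40 h; viable cells give no appreciable fluorescence.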

[7] = A CellTox Green Cytotoxicity Assay to monitor cytotoxicity in HEK293 cells - 0 hour (AID 1224869); note: nearly all actives have a fitted effect of over 50% in size
Outline: as §1

[8] = qHTS assay to identify small molecule antagonists of the estrogen related receptor (ERR) signaling pathway from Tox21 library (AID 1224848); note: nearly all actives have a fitted effect of over 50% in size; note: potency is the fitted concentration of half-maximal effect
Outline: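 Luciferase luminescence (ONE-Glo, 30 min room temperature) was the read-out. Cells of the NTP-supplied ERR line, 2,000 per well, were given 6 h at 37 C before compound addition in DMSO and 18 h exposure at 37 C.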

[9] = qHTS assay to identify small molecule agonists of the estrogen related receptor (ERR) signaling pathway from Tox21 library (AID 1224849; calls by dose curve; note: nearly all actives have a fitted effect of over 15% in size); conditions: ERR reporter cell line, ONE-Glo luciferase, 18 h
Outline: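 Luciferase activity in ERR pathway reporter cells served as the agonist readout; exposure lasted 18 h at 37 C, with ONE-Glo detection after 30 min at room temperature.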

[10] = qHTS RealTime-Glo MT Cell Viability Assay in HepG2 cells - 24 hour (AID 1224867); note: nearly all actives have a fitted effect of over 50% in size
Outline: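 Viability was tracked continuously by NanoLuc luminescence from prosubstrate reduced by living HepG2 cells, at successive time points over 40 h of compound exposure. Cells with reagent were preincubated 5 h at 37 °C before compound addition.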
% is set by controls: 0 for no effect and ±100 for the full control effect.

NC(=O)NNc1ccccc1
inactive: Potency [1] | outcome [2] | Potency [3] | Potency [4] | Potency [5] | Potency [6]

O=C1N=C(O)CN1/N=C/c1ccc(-c2ccc([N+](=O)[O-])cc2)o1
inactive: Potency [1] | Potency [3] | Potency [4] | Potency [7] | Potency [5] | Potency [6]

CCC(=O)O
inactive: Potency [1] | outcome [2] | Potency [3] | Potency [4] | Potency [5] | Potency [6]

CS(=O)(=O)Nc1ccc([N+](=O)[O-])cc1Oc1ccccc1
inactive: Potency [1] | Potency [3] | activity change, positive = activation ([9]; at 42.5 µM (top of the series)) -19.6% | activity change, positive = activation ([9]; at 92.4 µM (top of the series)) -48.5% | Potency [10] | Potency [4] | Potency [5] | Potency [6]
active: Potency [8] 38.6 µM

CC1=C(CC(=O)O)c2cc(F)ccc2/C1=C\c1ccc(S(C)=O)cc1 (centres undefined)
inactive: Potency [1] | Potency [3] | Potency [10] | Potency [4] | Potency [7] | Potency [5] | Potency [6]

Clc1ccc(Cl)c(Cl)c1Cl
inactive: Potency [1] | outcome [2] | Potency [3] | Potency [4] | Potency [5] | Potency [6]

CCCCCCCCCCCCOCC1CO1 (centres undefined)
inactive: outcome [2] | Potency [3] | Potency [8] | activity change, positive = activation ([9]; at 92.4 µM (top of the series)) -2.77% and -4.37% | Potency [10] | Potency [4] | Potency [7] | Potency [5] | Potency [6]

CS(=O)(=O)c1ccc([C@@H](O)[C@@H](CO)NC(=O)C(Cl)Cl)cc1
inactive: Potency [1] | Potency [3] | Potency [10] | Potency [4] | Potency [7] | Potency [5] | Potency [6]

C/C=C(C)/C=C/C=C(C)C
inactive: Potency [1] | outcome [2] | Potency [3] | Potency [4] | Potency [7] | Potency [5] | Potency [6]

CCOC(=O)/C=C\C(=O)OCC
inactive: outcome [2] | Potency [3] | Potency [8] | Potency [10] | Potency [4] | Potency [7] | Potency [5] | Potency [6]
1.73% (inactive) and 0.529% (active): activity change, positive = activation ([9]; at 92.4 µM (top of the series))

NCCNCCNCCNCCN
inactive: outcome [2] | Potency [3] | Potency [8] | activity change, positive = activation ([9]; at 8.39 µM (top of the series)) 3.41% | activity change, positive = activation ([9]; at 92.4 µM (top of the series)) 2.98% | Potency [4] | Potency [5] | Potency [6]

CCOC(=O)[C@H](CCc1ccccc1)N[C@@H](C)C(=O)N1Cc2ccccc2C[C@H]1C(=O)O
inactive: outcome [2] | Potency [3] | Potency [8] | activity change, positive = activation ([9]; at 42.5 µM (top of the series)) -3.47% | activity change, positive = activation ([9]; at 92.4 µM (top of the series)) -6.49% | Potency [10] | Potency [4] | Potency [7] | Potency [5] | Potency [6]

O=C(Oc1ccccc1)c1ccc(O)cc1
inactive: Potency [1] | outcome [2] | Potency [10] | Potency [4] | Potency [5] | Potency [6]

CCCCOCCOCCOC(=O)CCCCC(=O)OCCOCCOCCCC
inactive: Potency [1] | outcome [2] | Potency [3] | Potency [4] | Potency [5] | Potency [6]

O=C(c1cc(O)c(O)c(O)c1)c1ccc(O)c(O)c1O
inactive: outcome [2] | Potency [3] | Potency [8] | activity change, positive = activation ([9]; at 42.5 µM (top of the series)) -6.33% | activity change, positive = activation ([9]; at 92.4 µM (top of the series)) -10.5% and -15.9% | Potency [10] | Potency [4] | Potency [5] | Potency [6]

Nc1nc2ncc(CNc3ccc(C(=O)N[C@@H](CCC(=O)O)C(=O)O)cc3)nc2c(=O)[nH]1
inactive: Potency [1] | Potency [3] | Potency [4] | Potency [7] | Potency [5] | Potency [6]

O=C1O[C@H](CO)[C@@H](O)[C@H](O)[C@H]1O
inactive: outcome [2] | Potency [3] | Potency [8] | activity change, positive = activation ([9]; at 42.5 µM (top of the series)) 3.62% | activity change, positive = activation ([9]; at 92.4 µM (top of the series)) -0.676% | Potency [10] | Potency [4] | Potency [5] | Potency [6]

Cc1cc(Cc2ccc(N)c(C)c2)ccc1N
inactive: Potency [1] | outcome [2] | Potency [3] | Potency [4] | Potency [7] | Potency [5] | Potency [6]

CCc1ccc(O)cc1
inactive: outcome [2] | Potency [3] | Potency [8] | activity change, positive = activation ([9]; at 92.4 µM (top of the series)) 0.519% and 6.7% | Potency [10] | Potency [4] | Potency [5] | Potency [6]

OC[C@@H](O)[C@@H](O)[C@H](O)[C@@H](O)CO
inactive: outcome [2] | Potency [3] | Potency [8] | activity change, positive = activation ([9]; at 92.4 µM (top of the series)) 3.67% and 4.92% | Potency [10] | Potency [4] | Potency [5] | Potency [6]

O=c1c(-c2ccc(O)cc2)coc2cc(O)ccc12
inactive: Potency [1] | Potency [3] | Potency [8] | Potency [10] | Potency [5] | Potency [6]
active: activity change, positive = activation ([9]; at 92.4 µM (top of the series)) 150% and 64.9%

C=C(C)C(=O)OCCC[Si](OC)(OC)OC
inactive: Potency [1] | outcome [2] | Potency [3] | Potency [4] | Potency [5] | Potency [6]

CNC[C@H](O)[C@@H](O)[C@H](O)[C@H](O)CO
inactive: Potency [1] | Potency [3] | Potency [10] | Potency [4] | Potency [7] | Potency [5] | Potency [6]

O=C1CCCCC1
inactive: outcome [2] | Potency [3] | Potency [8] | activity change, positive = activation ([9]; at 92.4 µM (top of the series)) -2.85% and -5.66% | Potency [10] | Potency [4] | Potency [5] | Potency [6]

CCCCCCCCCCCCN
inactive and 34.7 µM (active): Potency [5]
inactive and 43.6 µM (active): Potency [4]
inactive: Potency [1] | outcome [2] | Potency [7]
inactive and 49 µM (active): Potency [6]
inactive and 20.1 µM (active): Potency [3]

OCC#CCO
inactive: Potency [1] | outcome [2] | Potency [3] | Potency [4] | Potency [5] | Potency [6]

ClC1=C(Cl)C(Cl)(Cl)C(Cl)=C1Cl
inactive: Potency [1] | Potency [3] | Potency [8] | activity change, positive = activation ([9]; at 92.4 µM (top of the series)) 5.38% and 4.2% | Potency [10] | Potency [7] | Potency [5]
active: Potency [4] 39.1 µM | Potency [6] 12.4 µM and 34.7 µM
